# Screening results: PubChem BioAssay, National Center for Advancing Translational Sciences (NCATS)
# The list is not random: actives were taken first. Their share in the collection is about 12%.
# JMJD2A Tudor inh: qHTS Assay for Inhibitors of JMJD2A-Tudor Domain; Lysine-specific demethylase 4A (Homo sapiens), O75164; AlphaScreen JMJD2A-Tudor / H3K4me3 peptide binding; Potency, µM (top dose mostly 114 µM), for the others: at the highest dose activity change, negative = inhibition, most hits filed as inhibitors; actives 4.4% (n = 390,000); AID 504339, 2011; also: % is scaled to controls: 0 for no effect and ±100 for the full control effect; nearly all actives have a fitted effect of over 50% in size
# HP1b chromo inh: HTS for Inhibitors of HP1-beta Chromodomain Interactions with Methylated Histone Tails; Chromobox protein homolog 1 (Homo sapiens), P83916; AlphaScreen HP1-beta / biotin-H3K9me3 peptide binding; Potency, µM (highest dose often 114 µM), for the others: at the top dose activity change, negative = inhibition, most hits filed as inhibitors; actives 0.56% (n = 390,000); AID 540317, 2011; also: nearly all actives have a fitted effect of over 70% in size
# Target sequence (P83916 whole entry, looked up): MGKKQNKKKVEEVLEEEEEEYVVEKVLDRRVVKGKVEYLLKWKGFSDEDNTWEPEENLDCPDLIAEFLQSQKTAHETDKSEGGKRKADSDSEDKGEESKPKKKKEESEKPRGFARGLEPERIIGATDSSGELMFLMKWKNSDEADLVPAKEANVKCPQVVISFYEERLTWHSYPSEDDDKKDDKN
#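 Compound inhibition of the preformed complex between 50 nM HP1-beta and 50 nM biotinylated H3K9me3 peptide was read by AlphaScreen. Buffer was PBS pH 7.4 with 0.01% Tween-20. Incubations ran 30 min at room temperature, with 10 ug/mL donor/acceptor beads.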
# PLK1 PBD block: qHTS for Inhibitors of PLK1-PDB (polo-like kinase 1 - polo-box domain): Primary Screen. Serine/threonine-protein kinase PLK1 (Homo sapiens), P53350. Plk1 PBD binding of FITC phosphopeptide, fluorescence polarization. Potency, µM, inactives show max response, negative = inhibition, usual class: inhibitors. actives 2.8% (n = 360,000); also: series mostly up to about 57 µM; % is scaled to controls: 0 for no effect and ±100 for the full control effect; nearly all actives have a fitted effect of over 65% in size
# BAZ2B inh: qHTS Assay for Inhibitors of BAZ2B; Bromodomain adjacent to zinc finger domain protein 2B (Homo sapiens), Q9UIF8; AlphaScreen BAZ2B-H3K14Ac peptide displacement; Potency, µM (titrated, usually from 114 µM), for inactives: at the top dose activity change, negative = inhibition, most hits filed as inhibitors; actives 4.4% (n = 360,000); AID 504333, 2011; also: % is scaled to controls: 0 for no effect and ±100 for the full control effect; nearly all actives have a fitted effect of over 60% in size
#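 Multi-concentration screen (max 110 uM) measuring displacement of acetylated histone H3 peptide from BAZ2B by AlphaScreen, using 50 nM protein, 50 nM peptide and 10 ug/mL streptavidin donor plus Ni-chelate acceptor beads.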
# G9a inh: qHTS Assay for Inhibitors of Histone Lysine Methyltransferase G9a; actives 8.8% (n = 350,000); Histone-lysine N-methyltransferase EHMT2 (Homo sapiens), Q96KQ7; G9a H3K9 monomethylation, AlphaScreen, 2 h; Potency, µM (top dose mostly 102 µM), without a hit: at the top dose activity, negative = inhibition, hits mostly inhibitors; also: % is scaled to controls: 0 for no effect and ±100 for the full control effect; nearly all actives have a fitted effect of over 75% in size
# Target sequence (Q96KQ7 913-1193 limits assumed): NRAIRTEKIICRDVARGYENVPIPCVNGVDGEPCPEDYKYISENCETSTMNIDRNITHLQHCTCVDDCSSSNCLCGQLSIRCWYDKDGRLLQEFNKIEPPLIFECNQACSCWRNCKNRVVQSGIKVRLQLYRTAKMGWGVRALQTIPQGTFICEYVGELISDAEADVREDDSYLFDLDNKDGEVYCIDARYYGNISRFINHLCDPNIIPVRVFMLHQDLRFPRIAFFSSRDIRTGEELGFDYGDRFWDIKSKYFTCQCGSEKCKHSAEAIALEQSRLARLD
#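 Enzyme 20 nM + cpd, 15 min RT; add b-H3K9 pep 500 nM / SAM 20 uM; 2 h RT; anti-H3K9me1 Ab 0.5 ug/mL + SA donor / anti-rabbit acceptor beads 20 ug/mL each, 10 min; AlphaScreen read.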
# Sfp inh: qHTS Assay for Inhibitors of Bacillus subtilis Sfp phosphopantetheinyl transferase (PPTase) | Potency, µM, for the others: largest response in the series, negative = inhibition, actives largely listed as inhibitors | Biochemical Sfp PPTase activity, qHTS | 4'-phosphopantetheinyl transferase ffp (Bacillus subtilis), Q9F4F7 | actives 3.5% (n = 310,000);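 also: the enzyme is Sfp with the accession as filed and its product quenches rhodamine fluorescence; 0% = enzyme reaction without inhibitor and -100% = no enzyme wells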
#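 After 15 min at room temperature with compound, 15 nM Sfp received 5 uM rhodamine-CoA plus 12.5 uM BHQ-2-ybbR (50 mM Hepes pH 7.6, 10 mM MgCl2). Rate came from the fluorescence difference over 30 min, ex 525/em 598 nm.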
# An asterisk follows results filed as active; u = inconclusive; x = not tested or not shown; [ ] = dose if it differs, or a comment. Calls follow the shape of the dose curve; as a rule, active = well fitted curve in the direction sought with a large enough effect; inconclusive = small, poorly fitted or top-dose-only effect, or another doubt; inactive = no such curve, though single readings can be large; an effect the other way counts as inactive or inconclusive. Potency is read from the fitted curve at half-maximal effect.
SMILES,JMJD2A Tudor inh,HP1b chromo inh,PLK1 PBD block,BAZ2B inh,G9a inh,Sfp inh
CCOC(=O)C1(C)/C(=N/Nc2ccccc2OC)C(=O)C(=O)N1c1ccccc1 (stereo not given),25µM*,40µM*,-18%,40µM*,4.5µM*,-23%
CCS(=O)(=O)N1CCN(CC2CC3C=CC2C3)CC1 (stereo not given),1.3µM*,u,-5%,50µM*,11µM*,-16%
O=S(=O)(NCCc1csc(-c2ccc(F)cc2)n1)c1ccc(Cl)cc1,15%,27%[57 µM],x,30%,17%[59 µM],x
Cc1ccc2c(c1)C(c1ccccc1)CC(=O)O2 (stereo not given),26%,40%,3%,30%,69%,5%
CC1CCC(C(C)C)C(OC(=O)C[n+]2cccc(C(N)=O)c2)C1 (stereo not given),u,-3%,2.4µM*,-3%,7%[59 µM],19%
COc1ccc2[nH]c3c(=O)n(Cc4ccc(C(=O)N5CCCC5)cc4)c(=S)[nH]c3c2c1,6.3µM*,u,24µM*,-21%,7.9µM*,8%
O=C(Cn1c(SCc2ccccc2F)nc2ccncc21)Nc1ccccc1C(F)(F)F,-16%,27%,x,4%,-9%[59 µM],x
Nc1c(S(=O)(=O)O)cc(NC(=O)c2ccccc2)c2c1C(=O)c1ccccc1C2=O,2.5µM*,u,21µM*,3.5µM*,u,u
COc1ccc(OCCC(=O)OCC(=O)NCCc2ccccc2)cc1,-8%,51%,-8%,-20%,3%,5%
CCc1noc(C)c1C(=O)NNC(=O)c1cc(OC)cc(OC)c1,6%,45%,3%,2%,-25%[2.33 µM],x
C[n+]1ccccc1C1CCCC/C1=N\NC(N)=S (stereo not given),22µM*,u,u,u,16µM*,-6%
CC1Cc2cc(S(=O)(=O)NCc3ccccc3)ccc2N1C(=O)C1CC1 (stereo not given),-5%,28%,-2%,0%,12%[59 µM],17%
O=C(N/N=C/c1ccc(-c2ccc([N+](=O)[O-])cc2)o1)C(O)c1ccccc1 (stereo not given),-27%,3%,-8%,-10%,u,-7%
COc1cc(N=Nc2c(O)c3ccccc3[nH]c2=O)c(OC)cc1N=Nc1ccccc1,u,u,-2%,u,45µM*,-8%
Cc1ccccc1NC(=O)CSc1nc(N)c2c3c(sc2n1)CSC(C)(C)C3,-25%,79µM*,-4%,u,u,-4%
O=C(Oc1ccc(OC(=O)C2CCC2)cc1)C1CCC1,u,29%,-7%,-4%,-4%[59 µM],-20%
CC1CCCCN1C(=O)COC(=O)c1cc([N+](=O)[O-])ccc1N1CCOCC1 (stereo not given),-8%,17%,-1%,8%,45µM*,x
COc1cc(C)c(C)cc1S(=O)(=O)n1c(C)nc2ccccc21,u,16%,27µM*,-33%,x,3%
CCOC(=O)CCS(=O)(=O)c1ccc(-c2ccc(S(=O)(=O)CCC(=O)OCC)cc2)cc1,-14%,21%,-7%,11%,-10%[59 µM],4%
S=c1sc2c(N3CCN(Cc4ccccc4)CC3)ncnc2n1-c1ccccc1,5%,6%,0%,-7%,-3%,10%
Cc1cc(C)cc(NC(=O)c2ccc(S(=O)(=O)C(F)F)cc2)c1,-9%,28%,-5%,7%,50µM*,21%
COc1ccc(OC)c(NC(=O)CN(C)CC(=O)Nc2ccccc2Br)c1,8.9µM*,-3%,-11%,45µM*,7.9µM*,u
CC(C)N(C)c1ncnc2c1ncn2[C@H]1CN(C2CCCC2)C[C@@H](CO)O1,x,x,-3%,x,x,x
O=C(Nc1nc2ccccc2s1)C1CC(=O)N(c2ccc(F)cc2)C1 (stereo not given),-20%,28%,-8%,-5%,8%[59 µM],5%
COc1ccc(S(=O)(=O)NCC(c2ccco2)N2CCOCC2)cc1OC (stereo not given),2%,10%,x,-4%,13µM*,x
SMILES,JMJD2A Tudor inh,HP1b chromo inh,PLK1 PBD block,BAZ2B inh,G9a inh,Sfp inh
Cc1cc(=O)oc(C)c1C(=O)OCC(=O)c1ccc(Cl)cc1,13%,48%,-2%,-19%[57.1 µM],41%,7%
O=c1[nH]nc(CNc2ccc(O)cc2)c2ccccc12,-21%,10%,-23%,u,11µM*,u
O=C(O)COc1ccc(/C=C/c2nc3ccc([N+](=O)[O-])cc3s2)cc1,-21%[11.4 µM],5%,24µM*,-1%,-4%[59 µM],4%
CN(Cc1ccccc1)C(=O)CC(c1ccccc1)c1cc(Cl)ccc1O (stereo not given),-32%,5%,-8%,-1%,-5%,3%
O=C1NC[C@H](CCCCN2CCN(CCC3CCCCC3)C(=O)C2=O)N(CCc2ccc(O)cc2)C1=O,x,x,-5%,x,x,x
C/C(=N\O)C(=O)NCc1ccccn1,3%,53%,1%,-5%,33%[59 µM],u
CC(C)C[C@H]1CNC(=O)C(=O)N1C[C@H](Cc1ccc(O)cc1)NC(=O)Cc1ccccc1,x,x,-4%,x,x,x
CCCCOc1ccc(C(=O)Nc2nnc3n2CCS3)cc1,-14%,18%[57 µM],x,4%,60%[59 µM],x
CCCCN=Cc1sc2ccc(OCC)cc2c1O,28µM*,u,27µM*,79µM*,u,1%
N#C/C(=C\c1ccco1)C(=O)NCc1ccccc1,-16%,47%,u,-14%,5%,10%
CC[n+]1c(/C=C/Nc2ccccc2)oc2ccccc21,-6%,65%,9%,-30%,50µM*,-4%
CCN(CC)C(=O)CSc1nc(-c2ccc(C)cc2)nc2c1Cc1c(CO)cnc(C)c1O2,u,-1%,x,45µM*,14µM*,x
N#Cc1ccc(C(=O)Nc2nnc(-c3ccccn3)o2)cc1,u,16%,-8%,8.9µM*,50µM*,20%
COc1cc(Cn2ccnc2)c(OC)cc1Cn1ccnc1,-35%,6%,-15%,79µM*,u,4%
COc1ccc(CN2COc3ccc4c(-c5ccccc5)cc(=O)oc4c3C2)cc1OC,-17%,22%,x,0%,9%[59 µM],x
O=[N+]([O-])c1ccc(CN2[C@H](COCc3ccccc3)[C@@H](N3CCCC3)CS2(=O)=O)cc1,x,x,-5%,x,x,x
CCn1nc(C)cc1C(=O)N1CCCC(CCC(=O)NCc2ccccc2F)C1 (stereo not given),-4%,33%,-6%,2%,9%,6%
O=C(NO)c1cc(OCC(F)(F)F)ccc1OCC(F)(F)F,-28%[57.1 µM],10%,-1%,-34%,79µM*,-2%
CCOc1ccc2cc(S(=O)(=O)N3CCOCC3)ccc2c1,-2%,9%,u,8%,4.5µM*,-11%
CCc1nn(CC(=O)NC2CCN(Cc3ccccc3)CC2)c(=O)c2cc3cc(F)ccc3n12,-10%,30%,-7%,-10%[57.1 µM],45µM*,4%
